In PubChem BioAssay (Tox21):
Records with an inconclusive call do not appear. Where a call stands in place of a potency, no number is given. Unmarked numbers belong to inactive results. The source made the active and inactive calls. The call rests on the fitted dose curve.

Target: Acetylcholinesterase (Homo sapiens) (UniProt P22303)
Experiment: Acetylcholinesterase (AChE) small molecule antagonists: colormetric cell-based qHTS assay (AID 1347395); further: nearly all actives have a fitted effect of over 30% in size
Conditions: SH-SY5Y cells AChE activity, colorimetric (Ellman); series mostly up to 115 µM
Procedure, shortened: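 SH-SY5Y cells attached overnight, exposed to compound 30 min at 37 C, then given DTNB/acetylthiocholine; after 90 min at 37 C, colorimetric thiocholine read gives cellular AChE activity.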

Sequence of Acetylcholinesterase (Homo sapiens) (P22303 whole entry, looked up): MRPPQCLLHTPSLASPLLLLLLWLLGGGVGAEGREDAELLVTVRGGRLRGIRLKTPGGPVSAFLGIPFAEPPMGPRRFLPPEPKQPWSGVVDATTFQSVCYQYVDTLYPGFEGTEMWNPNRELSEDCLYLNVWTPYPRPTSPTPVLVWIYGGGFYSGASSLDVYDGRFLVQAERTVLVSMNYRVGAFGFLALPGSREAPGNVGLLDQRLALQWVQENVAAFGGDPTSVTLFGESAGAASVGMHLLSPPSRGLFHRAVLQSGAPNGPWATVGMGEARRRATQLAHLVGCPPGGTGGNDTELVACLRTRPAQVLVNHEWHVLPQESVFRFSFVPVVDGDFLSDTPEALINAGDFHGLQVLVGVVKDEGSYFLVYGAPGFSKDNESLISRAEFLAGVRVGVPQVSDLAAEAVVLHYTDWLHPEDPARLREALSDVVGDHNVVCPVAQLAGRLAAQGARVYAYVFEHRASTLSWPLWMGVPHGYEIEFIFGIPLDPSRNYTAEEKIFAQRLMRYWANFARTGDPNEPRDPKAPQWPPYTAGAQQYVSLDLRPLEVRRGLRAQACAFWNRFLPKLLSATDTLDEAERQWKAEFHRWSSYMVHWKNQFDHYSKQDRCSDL

Row | Compound | Potency | activity, negative = inhibition
1 | CCOCCOCCOCCO | inactive | 
2 | CCCCCCCCCCCC(=O)OCC(O)CO (centres undefined) | inactive | 
3 | Cc1cccc(C(C)(C)C)c1O | inactive | 
4 | O=C(O)CCNC(=O)c1ccc(N=Nc2ccc(O)c(C(=O)O)c2)cc1 | inactive | 
5 | CCN(CC)CC1CCCCN1CC(=O)N1c2ccccc2C(=O)Nc2cccnc21 (centres undefined) | inactive | 
6 | O=[N+]([O-])c1c(Cl)cc(Cl)cc1Cl | inactive | 
7 | CCCC(=O)O[C@]1(C(=O)CO)CC[C@H]2[C@@H]3CCC4=CC(=O)CC[C@]4(C)[C@H]3[C@@H](O)C[C@@]21C | inactive | 
8 | c1ccc2cc3c(ccc4ccccc43)cc2c1 | inactive | 
9 | CCOC(=O)C(O)c1ccccc1 (centres undefined) | inactive | 
10 | C=C(C)C(=O)O | inactive | 
11 | Cc1c(-c2cccnc2)c2ccccc2n1CCCCC(=O)O | inactive | 
12 | Cc1nnc(NS(=O)(=O)c2ccc(N)cc2)s1 | inactive | 
13 | CCCCCCC(=O)O | inactive | 
14 | O=C(O)C1CCC(C(=O)O)CC1 (centres undefined) | inactive | 
15 | CC(=O)CC(C)(C)O | inactive | 
16 | CCOC(=O)/C=C\C(=O)OCC | inactive | 
17 | O=C(NC(Cc1cc(=O)[nH]c2ccccc12)C(=O)O)c1ccc(Cl)cc1 (centres undefined) | inactive | 
18 | CC(=O)c1ccc(Cl)c(Cl)c1Cl | inactive | 
19 | CC1=C(C)S(=O)(=O)CCS1(=O)=O | inactive | 
20 | C=CC(=O)OCCOC1C2CCC1C1CC=CC12 (centres undefined) |  | 0.351% [at 23.6 µM]
21 | CCCCCCCCCCCC[N+](C)(C)CC(=O)[O-] | inactive | 
22 | C#CC(C)(O)CC(C)C (centres undefined) | inactive | 
23 | Cc1cccc(Nc2cc(Cl)nc(SCC(=O)O)n2)c1C | inactive | 
24 | CN(C)CCCNCCCN(C)C | inactive | 
